Source: PubChem BioAssay (several laboratories)
An excerpt weighted towards active compounds, which were near 4.8% of everything screened.
ssDAF-12 act: activates DAF-12 receptor from parasite S. stercoralis | HEK293 ssDAF-12/GRIP1 lit1-tk-luc reporter, luminescence; % of 3 µM dafachronic acid response | actives 1% (n = 370,000) | activation, % at 6.8 µM;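 active means activation above the mean over all tested compounds plus 3 SD, cut at about 0.9% in these data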;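 further: 0% = DMSO-only wells and 100% = 3 µM delta7-dafachronic acid wells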
DAX1 inh-1: NR0B1 (DAX1) inhibition; HEK293 Gal4-DAX1 luciferase reporter, luminescence; actives 0.99% (n = 340,000); inhibition, % at 6.75 µM; P51843;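 active means inhibition above the mean over all tested compounds plus 3 SD, cut at about 4.2% in these data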;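 further: 0% = DAX1-transfected cells with DMSO and 100% = empty-vector control cells with DMSO; inhibition shows as a rise in luminescence from relieved DAX1 repression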
hcDAF-12 act: activates DAF-12 receptor from parasite H. contortus; HEK293 hcDAF-12 lit1-tk-luc reporter, luminescence; 0% DMSO, 100% Δ7-dafachronic acid; activation, % at 6.8 µM; actives 1.4% (n = 370,000); AID 652067;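 active means activation above the mean of all tested compounds plus 3 SD, cut at about 5.5% in these data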;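 further: 100% = response to 3 µM Δ7-dafachronic acid high control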
DAX1 inh-2: blocks DAX1 repression of SF-1 activated StAR promoter; inhibition, % at 6.8 µM; actives 1.1% (n = 370,000); HEK293T StAR-luciferase reporter, SF-1/DAX-1 repression relief;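 active means inhibition above the mean over all tested compounds plus 3 SD, cut at about 3.6% in these data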;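 further: 0% = DAX-1 cells with DMSO and 100% = cells lacking DAX-1 with DMSO; higher inhibition means more luminescence from relief of DAX-1 repression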
hgDAF12 agonist: agonists of H. glycines DAF-12 nuclear receptor | HEK293 GAL4-hgDAF12 UAS-luciferase reporter, agonist luminescence; normalized to butyrate control | activation, % at 6.8 µM | actives 1.8% (n = 370,000);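 active means activation above a cutoff set at the mean of all screened compounds plus 3 SD, cut at about 10% in these data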;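 further: 0% = DMSO wells and 100% = sodium butyrate wells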
Rev-erbA mod: Rev-erb alpha (human) modulation | P20393 | Rev-erbα–FITC-DNA binding, fluorescence polarization, 90 min | activity, % at 10 µM | actives 0.79% (n = 370,000) | AID 1259318;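 active means activity above about 14%, limit read from the data; passing the limit was not always enough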;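 further: 0% = DMSO wells with 35 nM protein and 100% = DMSO wells with 750 nM protein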
LXRb hcDAF ctr: LXR-beta agonism as hcDAF-12 counter-screen | shares compounds with hcDAF-12 act | HEK293 Gal4-LXR tk-luc reporter, luminescence, 24 h; normalized: DMSO 0%, positive control 100% | activation, % at 6.8 µM | 3,400 tested, under 10 active | AID 743027;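 active means mean percent activation of the reporter above a cutoff set as the average over tested compounds plus their standard deviation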
Target sequence (P55055 whole entry, looked up, the tested form may be a part): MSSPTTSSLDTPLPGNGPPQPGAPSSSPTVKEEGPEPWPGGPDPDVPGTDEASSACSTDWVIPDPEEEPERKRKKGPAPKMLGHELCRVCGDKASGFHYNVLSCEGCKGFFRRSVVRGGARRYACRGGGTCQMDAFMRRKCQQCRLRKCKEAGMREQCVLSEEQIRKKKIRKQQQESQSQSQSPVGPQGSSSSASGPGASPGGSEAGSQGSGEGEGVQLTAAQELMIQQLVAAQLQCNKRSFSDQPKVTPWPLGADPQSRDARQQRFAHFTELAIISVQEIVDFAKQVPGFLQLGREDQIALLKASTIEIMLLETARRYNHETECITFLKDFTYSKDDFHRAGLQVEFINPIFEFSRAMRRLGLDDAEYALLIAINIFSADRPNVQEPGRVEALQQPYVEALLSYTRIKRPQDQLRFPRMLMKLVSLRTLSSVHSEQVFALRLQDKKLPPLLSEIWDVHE
hcDAF12 conf: hcDAF-12 agonism, confirmation assay | HEK293 hcDAF-12 lit1-tk-luc reporter, luminescence; % of Δ7-dafachronic acid response | activation, % at 6.8 µM | actives 61% (n = 3,400) | AID 743032 | shares compounds with hcDAF-12 act;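 active means mean activation across triplicate tests above the threshold derived from the earlier primary screen, cut at about 5.5% in these data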;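 further: 0% = DMSO only wells and 100% = 3 µM Δ7-dafachronic acid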
hgDAF12 conf: hgDAF-12 agonism, confirmation assay. shares compounds with hgDAF12 agonist. HEK293 GAL4-hgDAF12 luciferase reporter, agonist mode; percent of butyrate response. activation, % at 6.8 µM. actives 80% (n = 3,300);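 active means mean activation over triplicate wells above the hit cutoff derived from the earlier primary screen, cut at about 11% in these data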;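 further: 0% = DMSO low control and 100% = 2 mM sodium butyrate high control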
LXRb DAF12 ctr: activates human LXR-beta, counter-screen for DAF-12 agonists; shares compounds with hgDAF12 agonist; HEK293 Gal4-LXR luciferase reporter, 24 h; activation, % at 6.8 µM; 3,300 tested, under 10 active; AID 743051;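 active means mean activation of the triplicate above a set limit carried over from the primary screen, none filed active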
The depositor's hits bear a star; . = not tested or not shown.

SMILES	ssDAF-12 act	DAX1 inh-1	hcDAF-12 act	DAX1 inh-2	hgDAF12 agonist	Rev-erbA mod	LXRb hcDAF ctr	hcDAF12 conf	hgDAF12 conf	LXRb DAF12 ctr
N/C(=N\OC(=O)c1cccc2ccccc12)c1cccnc1	1.6*	0	12*	1	14*	-3	0	9.0*	12*	0
COC(=O)c1cc2c(c3c4cc(F)ccc4n(S(=O)(=O)c4cccc(C)c4)c13)C(=O)N(c1ccc(OC)cc1)C2	-1	.	1	-1	1	7	.	.	.	.
CCOC(=O)c1c(NC(=O)C2CCCO2)sc(C)c1C (stereo not given)	0	0	-1	-1	3	-2	.	.	.	.
O=C(Nc1ccc2ccccc2c1)c1ccc(Cl)cc1	1.7*	4	6.8*	3.8*	16*	3	2	9.4*	22*	1
Clc1ccccc1Nc1nc(-c2cccnc2)cs1	1.1*	9.5*	11*	3.7*	34*	-2	2	7.3*	24*	1
COc1cccc(Nc2nc(-c3cccnc3)cs2)c1	1.7*	4.4*	13*	2	14*	-5	1	8.2*	17*	1
O=C(NCC1CCCO1)c1cn(Cc2ccccc2)nc1-c1ccc(Cl)cc1 (stereo not given)	-1	0	3	0	-1	-2	.	.	.	.
CC(C)[C@H](NC(=O)[C@H](C)NC(=O)OC(C)(C)C)C(=O)N1CCC2CCN(Cc3ccccc3)CC21 (stereo not given in full)	-1	.	0	-2	-3	-2	.	.	.	.
Cc1cc(Cl)c2oc(C(=O)N(C)Cc3cc(C)[nH]n3)c(C)c2c1	-1	1	-2	0	-2	5	.	.	.	.
CC(=O)CC[C@H]1CC[C@]2(CCCN(C(=O)C3CCCCC3)C2)O1	-1	.	-1	0	0	7	.	.	.	.
COc1ccccc1Cc1c(-c2cccc(Cl)c2)nc2c3ccccc3ccn12	0	.	2	2	5	-9	.	.	.	.
COCc1c(C(=O)N/N=C(/C)c2ccc(OCc3ccccc3)cc2)nnn1-c1nonc1N	0	0	8.5*	1	14*	-8	0	3	8	0
CCOC(=O)c1c(C)oc2c1c(C(c1cccnc1)N1CCOCC1)c(O)c1ccccc12 (stereo not given)	2.6*	4.9*	10*	3	13*	0	1	5.7*	8	0
O=C(Cc1ccc(NC(=O)C2CCCN(C(=O)c3ccccc3)C2)cc1)Nc1cccc(C(=O)N2CCCC2)c1 (stereo not given)	-1	.	-1	-1	4	0	.	.	.	.
CC[C@H](CCC(=O)N(c1ccccc1)c1ccccc1)C1CC1	-2	.	-4	-1	1	-2	.	.	.	.
Cc1ccc(Nc2nc(N)nc(-c3oc4ccccc4c3C)n2)cc1	.	1	.	.	.	.	.	.	.	.
Nc1nc(-c2cccnc2)nc2sc3c(c12)CCCC3	1.5*	2	8.7*	4.5*	20*	5	1	4	15*	1
CCc1cc(=O)oc2c3c(cc(OCC(=O)NC4CC4)c12)OC(C)(C)CC3	-1	3	-2	-1	-2	-11	.	.	.	.
COc1cccc(CNC(=O)Cn2c(-c3ccccc3)cc(C(C)=O)c2C)c1	-1	.	-2	-2	0	4	.	.	.	.
COc1ccc(-c2csc(Nc3cccc(C)n3)n2)cc1	1.0*	8.7*	6.8*	3	14*	-3	1	5	19*	1
CCCCN1CN2Cc3ccccc3C2CS1(=O)=O (stereo not given)	-1	.	4	0	2	2	.	.	.	.
